Source: PubChem (National Center for Advancing Translational Sciences (NCATS))
Rows were chosen to be rich in hits. Some 2.8% of all compounds tested hit in one or more screens of this group.
ATXN viability = cell viability loss in ATXN counter-screen; Potency, µM (series often up to 56.7 µM), most hits filed as cytotoxic; S2 cells (HEK-293 line with an ATXN2-luciferase reporter) viability, CellTiter-Fluor protease fluorescence, 24 h; hit rate 0.49% among 400,000; note: nearly all actives have a fitted effect of over 40% in size
ATXN2 expr inh = ATXN2 expression inhibition | HEK-293 ATXN2-luciferase reporter, luminescence, 24 h | Potency, µM (doses to about 57 µM), for inactives: top-dose activity change, negative = inhibition, most hits filed as inhibitors | hit rate 0.72% among 360,000 | AID 1745845; note: % is set by controls: 0 for no effect and ±100 for the full control effect; nearly all actives have a fitted effect of over 55% in size
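qHTS (up to 57 uM final) was run with 24 h compound exposure of reporter cells at 37 °C. Each well was multiplexed: SteadyGlo luminescence measured ATXN2-luciferase expression after a fluorogenic Gly-Phe-AFC viability readout (25 uM final).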
HTT cytoprotect = Huntington cell model cytoprotection by ATP luminescence; PC12 HTT-Q103 induced, cytoprotection, ATP luminescence, 40 h; Potency, µM (series often up to 56.4 µM), without a hit: cytoprotection (ATP increase), hits mostly activators; AID 1471; hit rate 0.14% among 230,000; note: % of control where 0% means no effect; nearly all actives have a fitted effect of over 45% in size
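PC12 cells stably carrying ecdysone-inducible Htt exon 1 (Q103)–GFP were induced with 100 nM tebufenozide (final) alongside library compounds in a dose series. Cytoprotection was scored as retained ATP by ATPlite luminescence.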
HepG2 tox-1 = HepG2 cytotoxicity, counter-screen for TGF-b inhibitors; Potency, µM (titrated, usually from 46.1 µM), for the others: top-dose activity change, negative = cytotoxicity, actives largely listed as cytotoxic; HepG2 CAGA-GFP viability, ATP luminescence, 18 h; hit rate 0.76% among 410,000; AID 588856
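HepG2 CAGA-GFP cells (1000/well, DMEM with 1% FBS) received compound, then TGF-beta at 500 pg/mL final, and were incubated 18 hours at 37 degrees C. Viability was read by CellTiter-Glo luminescence. Media-only wells were set as complete cell-killing and DMSO as no toxicity.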
HttQ103 aggreg = mutant huntingtin aggregation inhibition; Potency, µM (highest dose often 46.1 µM), inactives show at the highest dose activity change, negative = inhibition, actives largely listed as inhibitors; PC12 HttQ103-GFP aggregates, Acumen cytometry, 40 h; hit rate 1.1% among 220,000; note: % is set by controls: 0 for no effect and ±100 for the full control effect; nearly all actives have a fitted effect of over 60% in size
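Read-out: GFP aggregate count by laser scanning cytometer (488 nm excitation, 500-530 nm emission, 1–25 µm objects >6 SD above background). Cells: PC12, inducible HTTex1-Q103-GFP, 100 nM tebufenozide; compounds titrated.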
TGFb SMAD3 inh = blocks TGF-b signaling; AID 588855; HepG2 CAGA-GFP TGF-b/SMAD3 reporter, GFP fluorescence, 18 h; TGF-beta stimulated, 500 pg/mL final; Potency, µM (titrated, usually from 46.1 µM), without a hit: at the highest dose activity, negative = inhibition, hits mostly inhibitors; hit rate 1.2% among 410,000; note: % is set by controls: 0 for no effect and ±100 for the full control effect; nearly all actives have a fitted effect of over 65% in size
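Inhibition was scored as loss of TGF-beta-induced (500 pg/mL final, 18 hours, 37 degrees C) GFP in HEPG2 cells carrying a CAGA-GFP reporter, in DMEM with 1% FBS. Well GFP was summed per cell; Activity was normalised to unstimulated and stimulated DMSO wells, then concentration-response fitting.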
TGFb CAGA inh = confirmation of TGF-b signaling inhibitors in HepG2 reporter cells. shares compounds with TGFb SMAD3 inh. HepG2 CAGA-GFP TGF-b reporter, GFP fluorescence, 18 h; cells stimulated with TGF-beta, 500 pg/mL. Potency, µM (titrated, usually from 46.1 µM), inactives show at the highest dose activity, negative = inhibition, actives largely listed as inhibitors. hit rate 63% among 1,600; note: % is set by controls: 0 for no effect and ±100 for the full control effect; nearly all actives have a fitted effect of over 65% in size
HepG2 tox-2 = counter-screen for TGF-b inhibitors: cytotoxicity in HepG2 cells; Potency, µM (series often up to 46.1 µM), for inactives: at the top dose activity, negative = cytotoxicity, hits mostly inhibitors; hit rate 27% among 1,600; AID 720535; shares compounds with TGFb SMAD3 inh; HepG2 CAGA-GFP viability, ATP luminescence, 18 h; cells stimulated with TGF-beta, 500 pg/mL; note: % is set by controls: 0 for no effect and ±100 for the full control effect; nearly all actives have a fitted effect of over 70% in size
TGFb CCL64 inh = TGF-b inhibition, CCL64 orthogonal assay | shares compounds with TGFb SMAD3 inh | CCL64 CAGA-GFP reporter, TGF-b stimulated, GFP fluorescence, 18 h | Potency, µM (series often up to 46.1 µM), for inactives: at the top dose activity, negative = inhibition, most hits filed as inhibitors | hit rate 41% among 1,600; note: nearly all actives have a fitted effect of over 65% in size
COP TGFb inh = TGF-b inhibition validated with COP promoter; shares compounds with TGFb SMAD3 inh; HepG2 COP-GFP TGF-b reporter, GFP fluorescence, 18 h; cells stimulated by added recombinant TGF-beta; Potency, µM (doses to about 46.1 µM), inactives show at the top dose activity, negative = inhibition, usual class: inhibitors; hit rate 3% among 1,600; AID 720537; note: nearly all actives have a fitted effect of over 70% in size
Numbers without * were called inactive; i = inactive; ? = inconclusive; / = no result shown; ! = not confirmed by another sample; [ ] = dose if it differs, or a comment. Calls come from the whole dose curve; as a rule, active = well fitted curve in the direction sought with a large enough effect; inconclusive = small, poorly fitted or top-dose-only effect, or another doubt; inactive = no such curve, though single readings can be large; an effect the other way counts as inactive or inconclusive. Potency is the fitted concentration of half-maximal effect.

SMILES	ATXN viability	ATXN2 expr inh	HTT cytoprotect	HepG2 tox-1	HttQ103 aggreg	TGFb SMAD3 inh	TGFb CAGA inh	HepG2 tox-2	TGFb CCL64 inh	COP TGFb inh
Cc1ccc2c(c1)cc(CN(C)Cc1nc(C)cs1)c(=O)n2C	i	/	/	/	/	/	/	/	/	/
Cc1ccc(S(=O)(=O)N2C[C@H]3n4c(=O)ccc(=O)n4C[C@H](OC(=O)NCc4ccccc4F)[C@@]3(O)C2)cc1	/	?	/	-18%	/	?	/	/	/	/
CC(NC(=O)c1cnc2ccccc2n1)c1ccccc1 (stereo unspecified)	i	19%	/	-7%	/	-2%	/	/	/	/
O=C(C[N+]1(CCO)CCOCC1)c1ccc2ccccc2c1	/	/	/	14%	/	23%	/	/	/	/
CCCC[C@H]1COCCS(=O)(=O)N1Cc1ccc(C)cc1	i	-18%	/	-29%	/	-26%	/	/	/	/
COC(=O)[C@@H]1C[C@@H](NC(=O)c2cccc3c(C)c(C)[nH]c23)CN1Cc1cccc2ccccc12	i	/	/	/	/	/	/	/	/	/
CCCCOc1c(Cl)cc(C(=O)N(Cc2ccc(C)o2)C2CCS(=O)(=O)C2)cc1Cl (stereo unspecified)	?	-18%	/	-94%	/	?	/	/	/	/
Cc1ccc(-c2nc3ccccc3[nH]2)cc1NC(=O)COc1ccccc1[N+](=O)[O-]	/	/	/	-75%	/	11µM*	/	/	/	/
Clc1ccccc1Nc1nc(-c2ccncc2)nc2ccccc12	i	-35%	/	-55%	/	-10%	-14%	23µM*	?	52%
COc1ccccc1C1CN(Cc2cccc3nccnc23)Cc2ccccc2O1 (stereo unspecified)	i	/	/	/	/	/	/	/	/	/
O=C1C=C(Nc2ccccc2)C(=O)c2ccccc21	?	-17%	-134%	5µM*	11µM*	4µM*	6.5µM*	15µM*	?	-65%
CN(C)c1nc(N/N=C/c2ccccc2O)nc(Nc2ccc(F)cc2)n1	i	?	-125%	-24%	?	13µM*	15µM*	?	?	-2%
O=C(Nc1ccc(N2CCCCC2)c(S(=O)(=O)Nc2ccccc2Cl)c1)c1cccnc1	i	0%	/	-8%	/	13µM*	?	?	?	62%
CCCOc1ccc(C(=O)CCN2CCN(C(=O)OCC)CC2)cc1	?	?	3%	-45%	-13%	16µM*	8.2µM*	21µM*	18µM*	23µM*
Cc1cccc(C)c1-n1nnnc1C(c1cccs1)N1CCN(C/C=C/c2ccccc2)CC1 (stereo unspecified)	i	-13%	/	-29%	/	?	?	-17%	21µM*	7%
CC(C)(C)S(=O)(=O)/C(C#N)=N/Nc1ccc(Cl)cc1	?	?	-13%[10 µM]	-33%	11µM*	?	13µM*	?	?	49%
O=S(=O)(c1ccc(OC(F)(F)F)cc1)N1CCN(c2nc(-c3ccccc3)nc3ccccc23)CC1	/	/	/	29%	/	5%	/	/	/	/
NC(c1csc(NC(=O)Nc2ccccc2)n1)C1CCCCC1 (stereo unspecified)	i	-6%	/	-82%	/	?	/	/	/	/
CCCCS(=O)(=O)N1C2=NC(C(=O)OC)=C(C(=O)OC)[C@@H]3Nc4ccccc4[C@]23C[C@H]1C(=O)OC	/	/	8%[10 µM]	/	/	/	/	/	/	/
CCc1cc2c(=O)[nH]c(N3CCCC3)nc2s1	i	20%	/	7%	3%	37%	/	/	/	/
COc1ccc(-c2ccc(CCC(=O)O)n2CC(=O)Nc2cccc(OC)c2)cc1	i	2%	-29%	0%	-8%	19%	/	/	/	/
COc1cc2oc(=O)cc(-c3ccc(-c4ccc(O)cc4)cc3)c2c(OC)c1OC	?	?	-33%	-14%	/	11µM*	18µM*	?	?	70%
O=C(Nc1nnc(-c2cccs2)o1)c1cc(-c2ccccc2)nc2ccccc12	?	?	/	-11%	?	11µM*	12µM*	?	15µM*	27%
N=C(N)c1ccc(OCCCOc2ccc(C(=N)N)cc2Br)c(Br)c1	i	/	/	/	/	/	/	/	/	/
CC(C)C[C@@H](CN1CCC[C@@H]1CN1C(=S)NC[C@@H]1Cc1ccc(O)cc1)N1C[C@H](Cc2ccccc2)N(CCc2ccccc2)C1=S	?	?	/	-6%	/	16µM*	?	-30%	?	26%
CCN(CC)C(=O)[C@H]1CC(CC(=O)NCc2cccc(C(F)(F)F)c2)C(=O)N2CCc3c([nH]c4ccccc34)[C@]12C (stereo partly specified)	/	?	/	-7%	/	13µM*	21µM*	?	15µM*	35%
Cc1cc(/C=N/NC(N)=S)c(C)n1-c1ccc(Br)cc1	?	-18%	-27%	-20%	-29%	13µM*	10µM*	?	?	34%
CCOC(=O)c1c(NC(=O)CN(CC)CC)sc2c1CCN(C(=O)OCC)C2	i	-24%	-21%	-31%	?	?	/	/	/	/
Cc1cc(Nc2cccc([N+](=O)[O-])c2)n2c(nc3ccccc32)c1C#N	?	8.9µM*	-2%[10 µM]	-40%	2.8µM*	1.6µM*	?	?	5.2µM*	33%
Cc1ccccc1NC1=NCC(c2ccc([N+](=O)[O-])cc2)S1 (stereo unspecified)	?	-36%	-9%	0%	-12%	4.5µM*	13µM*	?	8.2µM*	65%
